# From ChEMBL document CHEMBL3433997, “St. Jude Leishmania screening dataset” (2016)
# Tests used:
# Type in all cases: functional
# [1] = target: Solute carrier family 2, facilitated glucose transporter member 1 (Homo sapiens) (UniProt P11166); experiment: ST_JUDE_LEISH: Cytotoxicity at 2uM final concentration against transgenic Leishmania Mexicana promastigotes LmGLUT1 that are glucose transport deficient and complemented with the human glucose transporter GLUT1. Activity is measured by DNA content using SYBR green in vitro
# Sequence of Solute carrier family 2, facilitated glucose transporter member 1 (Homo sapiens) (P11166 whole entry): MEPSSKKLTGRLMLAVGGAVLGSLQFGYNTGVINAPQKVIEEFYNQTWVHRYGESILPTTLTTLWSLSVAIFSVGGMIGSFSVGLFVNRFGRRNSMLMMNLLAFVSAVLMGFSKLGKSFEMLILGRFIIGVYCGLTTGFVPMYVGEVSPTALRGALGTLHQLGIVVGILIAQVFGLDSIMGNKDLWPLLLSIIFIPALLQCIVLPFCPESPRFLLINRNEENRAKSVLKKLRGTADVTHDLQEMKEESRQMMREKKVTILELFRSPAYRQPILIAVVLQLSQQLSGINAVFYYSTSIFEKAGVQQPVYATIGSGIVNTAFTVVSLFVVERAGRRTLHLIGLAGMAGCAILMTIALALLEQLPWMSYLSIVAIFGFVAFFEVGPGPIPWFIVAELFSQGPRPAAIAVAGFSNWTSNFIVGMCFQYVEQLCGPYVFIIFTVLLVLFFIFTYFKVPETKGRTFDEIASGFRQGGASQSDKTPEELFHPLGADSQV
# [2] = target: Hexose transporter 1 (Plasmodium falciparum) (UniProt O97467); experiment: ST_JUDE_LEISH: Cytotoxicity at 2uM final concentration against transgenic Leishmania Mexicana promastigotes LmPfHT that are glucose transport deficient and complemented with the Plasmodium falciparum hexose transporter. Activity is measured by DNA content using SYBR green in vitro
# [3] = target: Glucose transporter (Leishmania mexicana) (UniProt O61059); experiment: ST_JUDE_LEISH: Cytotoxicity at 2uM final concentration against transgenic Leishmania Mexicana promastigotes LmGT2 that are glucose transport deficient and complemented with the L. Mexicana glucose transporter 2. Activity is measured by DNA content using SYBR green in vitro
Structure (SMILES),inhibition [1] [%],inhibition [2] [%],inhibition [3] [%]
NCCCCc1c(-c2ccc(Cl)c(Cl)c2)[nH]c2ccc(Cl)cc12,-2.7,-1.68,-3.34
COc1cc(C=Cc2ccc3ccccc3n2)cc(Br)c1OCC(=O)N(C)C,6.85,-1.14,-0.95
CC(C)Cc1nc(N)nc(N)c1-c1ccc(Cl)cc1,6.51,5.64,5.17
CCOc1c(CNCCCNc2cc(O)c3ccccc3n2)cc(I)cc1OC,-0.3,-1.22,1.41
O=C(NC1CC1)c1ccc(Cn2c(SCc3cccc(Cl)c3)nc3ccccc3c2=O)cc1,0.42,-0.54,-1.07
CN1CCN(c2ccc(Nc3nc(N)c4ccn(C5CCC5)c4n3)cc2)CC1,4.19,4.27,2.97
CCc1cn2c3c(cc(C(=O)N[C@@H](Cc4ccccc4)[C@H](O)CNCc4cccc(C)c4)cc13)N(C)S(=O)(=O)CC2,1.35,0.76,2.29
CC(C)(C)C/C=C\c1ccc(C(=O)NCC2CC2)cc1,6.73,9.04,3.76
Cc1ccc(Oc2ncccc2C(=O)Nc2cccc3cccnc23)c(C)c1,-2.47,-0.84,-1.45
Cc1nc(N2CCC(C)CC2)c2c3c(sc2n1)CCCC3,2.21,2.09,0.47
CCn1c(CN2CCN(Cc3ccccc3)CC2)nc2cc(NC(=O)c3cccs3)ccc21,1.2,1.22,-1.93
COc1ccc2cc(-c3nc(-c4c(Cl)cccc4Cl)[nH]c3-c3ccnc(NCCC4CCCN4C)c3)ccc2c1 (stereo unspecified),29.7,12.8,8.98
O=C(Nc1ccc(OC2CCN(Cc3ccc(F)cc3)CC2)c(Cl)c1)c1ccccc1,-3.58,0.82,6.06
O=C(NCCc1ccccc1)c1cc(-c2cccnc2)cnc1NCC1CC1,3.62,6.01,1.98
Cc1cc(F)ccc1-c1nc(Nc2ccncc2)c2ccn(C)c2n1,1.12,2.6,0.38
O=C(NCCCCN1CCC(c2ccc(-c3ccco3)cc2)CC1)c1ccc(NC(=O)c2ccc(Cl)cc2)cc1,2.25,2.49,-0.22
COc1ccc(CCNC(=O)c2ccc(-n3cc(NC(=O)c4cccnc4)cn3)cc2)cc1OC,3.78,3.85,3.79
CCCOc1ccc(CCCON2C(N)=NC(N)=NC2(C)C)cc1,7.95,13,6.99
CCc1ccc(NC(=O)N(CCCn2ccnc2)Cc2csc(-c3ccc(CNCc4ccccc4)cc3)n2)cc1,2.66,2.93,2.49

Structure (SMILES),inhibition [1] [%],inhibition [2] [%],inhibition [3] [%]
N#Cc1cccc(C(=O)Nc2cccc(-c3ccc(CN4CCCC4)cc3)c2)c1,1.56,2.56,2.89
Cc1cccc(Nc2nc(C)cc(N3CCCN(CC4CCCCC4)CC3)n2)c1,-2.84,1.98,-0.15
O=c1cc(NCCCNC(CNCCc2ccccc2)c2cc(Br)cc(Br)c2)[nH]c2ccccc12 (stereo unspecified),2.57,3.4,2.67
COc1cc(-c2cc(-c3ccc(OCCN(C)C)cc3)[nH]c2-c2ccncc2)ccc1Cl,0.75,0.72,2.28
COc1ccc(Cl)cc1N1CCN(CCCNC(=O)c2ccc(-c3nc4cc5ccccc5cc4[nH]3)c(F)c2)CC1,1.51,3.41,1.26
c1ccc(CCNc2ccnc(Nc3ccc4[nH]nnc4c3)n2)cc1,14.1,13.9,10.8
Oc1cc2c(cc1CN1CCN(Cc3cccs3)CC1)CCC2,0.97,-0.33,2.76
Cc1[nH]c2ccccc2c1C(=O)C(C)Sc1nnc(-c2ccccc2F)o1 (stereo unspecified),2.5,1.95,3.81
CCCC(=O)Nc1ccc(Nc2nc(C)cc(N3CCCC3)n2)cc1,1.82,4.49,-0.91
CN1CCN(CCCN(Cc2ccc(-c3cccc(CNC4CCCC4)c3)cc2)C(=O)Nc2ccccc2)CC1,9.1,3.98,5.53
CN(C)CCOc1ccc(-c2cc(-c3ccc(Cl)c(O)c3)c(-c3ccncc3)o2)cc1,4.55,-0.72,4.9
COc1c(C2CCN(CCCCNC(=O)c3cc(-c4ccc(Cl)cc4)oc3C)CC2)ccc2c1CCCC2,9.04,9.78,5.26
CC(C)CNCc1ccc(-c2cccc(CN(CCCN3CCN(C)CC3)C(=O)/C=C/c3ccccc3)c2)cc1,5.83,5.21,5.27
Cc1n[nH]c2cc(Nc3nccc(Nc4ccc(Oc5ccccc5)cc4)n3)ccc12,11.3,7.61,6.15
COc1cc(C(=O)NC2CC(C)(C)N(C)C(C)(C)C2)ccc1-c1cc2cc(Cl)c(Cl)cc2[nH]1,1.97,-1.54,2.48
Nc1nc2c(ncn2COC2COP(=O)(O)OC2)c(=O)[nH]1 (stereo unspecified),12.2,12,12.3
COc1cc(NCC(CN)Cc2ccc3c(c2)OCO3)nc2ccccc12 (stereo unspecified),4.7,3.95,5.88
CCN(CC)/C(=N\CCCCCC/N=C(\NC(=N)c1ccc(Cl)cc1)N(CC)CC)NC(=N)c1ccc(Cl)cc1,1.79,2.4,2.59
